The record followed here is PubChem BioAssay (NCATS).

Assay [1] deals with Bile acid receptor (Homo sapiens) (UniProt Q96RI1). The experiment in a line: qHTS assay for small molecule antagonists of farnesoid X receptor signaling (AID 588526). Also: % is scaled to controls: 0 for no effect and ±100 for the full control effect. In outline:
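Antagonist mode: titrated compounds tested against chenodeoxycholic acid stimulation (normalized to 50 uM CDCA and DMSO) in GeneBLAzer HEK293T cells for 16 h. Beta-lactamase read by CCF4 fluorescence; IC50 from Hill fits.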

In assay [2] the target is Glucocorticoid receptor (Homo sapiens) (UniProt P04150). The experiment in a line: qHTS assay for small molecule agonists of glucocorticoid receptor signaling (AID 588532; active = well fitted curve in the direction sought with a large enough effect in the signal ratio, with a control signal flat; the % refers to the signal ratio;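 also: 100% = dexamethasone at 0.1 µM and 0% = DMSO only wells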). Particulars: HeLa MMTV-bla, beta-lactamase ratio, agonist, 18 h; stronger effect = higher value; percent of dexamethasone control, DMSO zero. In outline:
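HeLa GRE-bla reporter cells; 18 h compound exposure at 37 C; 2 h CCF4 loading at room temperature; fluorescence at 460 and 530 nm; EC50 by Hill equation.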
(qHTS replaces the single test concentration by a dilution series.)

Assay [3] shares this target. Briefly: qHTS assay for small molecule antagonists of glucocorticoid receptor signaling (AID 588533; active = well fitted inhibition curve with a large enough effect in the signal ratio, with a control signal flat, not every such curve was filed as active; the % refers to the signal ratio; also: % is scaled to controls: 0 for no effect and ±100 for the full control effect). In outline: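 Antagonist-mode qHTS: compound titrations added to GRE-bla HeLa cells, then dexamethasone 2 nM final; 18 h, 37 C. CCF4 FRET fluorescence normalized to dexamethasone and DMSO; IC50 from Hill fit.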
Assay [4] can be described thus: qHTS assay for small molecule antagonists of peroxisome proliferator-activated receptor delta signaling (AID 588535; active = well fitted inhibition curve with a large enough effect in the signal ratio, with a control signal flat, not every such curve was filed as active; the % refers to the signal ratio;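 as to max response: cells co-treated with a PPAR-delta agonist as stimulator during compound exposure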). Particulars: HEK293T PPARd-UAS-bla, beta-lactamase FRET ratio, 18 h; 460 nm channel. The essentials:
(§1)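 Antagonist-mode beta-lactamase reporter (GeneBLAzer PPAR-delta-UAS-bla) in HEK293T cells, 2% charcoal/dextran FBS, 4000 cells/well. Compound titrations, 18 h at 37 C; CCF4 ratio read, IC50 and efficacy from Hill fits.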

Assay [5] has as its target Peroxisome proliferator-activated receptor delta (Homo sapiens) (UniProt Q03181). The assay is described as above. The essentials: as §1
For assay [6], the target named is Peroxisome proliferator-activated receptor gamma (Homo sapiens) (UniProt P37231). The experiment in a line: qHTS assay for small molecule agonists of peroxisome proliferator-activated receptor gamma signaling (AID 588536; active = well fitted curve in the direction sought with a large enough effect in the signal ratio, with a control signal flat, not every such curve was filed as active; the % refers to the signal ratio;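 also: 0% = DMSO basal wells and 100% = rosiglitazone at 2 µM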). The essentials: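 Ratiometric blue/green fluorescence (405 nm excitation; 460 and 530 nm emission) from CCF4-loaded HEK293 reporter cells serves as signal. Exposure to test compounds lasts 16 h at 37 C in medium containing 1% charcoal/dextran-treated serum.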

For assay [7] the target is unchanged. The experiment in a line: qHTS assay for small molecule antagonists of peroxisome proliferator-activated receptor gamma signaling (AID 588537; active = well fitted inhibition curve with a large enough effect in the signal ratio, with a control signal flat, not every such curve was filed as active; the % refers to the signal ratio;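 also: reporter cells co-stimulated with 50 nM rosiglitazone agonist during compound treatment; % of control where 0% means no effect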). In outline: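 PPARγ-UAS-bla HEK293 cells (3000/well) in 1% charcoal/dextran-stripped FBS are treated with compound, then stimulated with 50 nM rosiglitazone for 16 h at 37 °C. Read-out is CCF4 β-lactamase fluorescence after 2 h at RT. IC50 comes from Hill fits normalised to rosiglitazone and DMSO.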

Assay [8] addresses Vitamin D3 receptor (Homo sapiens) (UniProt P11473). Briefly: qHTS assay for small molecule antagonists of vitamin D receptor signaling (AID 588541).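 Also: receptor activated by calcitriol during compound treatment; series mostly up to about 77 µM; % is scaled to controls: 0 for no effect and ±100 for the full control effect.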 The essentials: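 VDR-UAS-bla HEK293T cells in 2% charcoal-stripped FBS were stimulated with 1-alpha,25-dihydroxyvitamin D3 (3 nM final) plus compound for 16 h at 37 C. The beta-lactamase CCF4 readout was normalized to 50 nM agonist and DMSO, and Hill fits gave IC50.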

The target is the same in assay [9]. Briefly: qHTS assay for small molecule agonists of vitamin D receptor signaling (AID 588543).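 Also: 0% = DMSO basal and 100% = reference agonist control.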 In outline: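 Agonist-mode beta-lactamase reporter: HEK293T VDR-UAS-bla cells in charcoal-stripped 2% FBS, compound series 16 h 37 C, CCF4 2 h RT. EC50 from Hill fit, scaled against DMSO and 50 nM calcitriol control.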
The nature of assay [10]: qHTS assay for small molecule agonists of retinoid X receptor alpha signaling (AID 588544).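 As to activation: 0% = DMSO basal wells and 100% = reference agonist.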 Conditions: HEK293T RXRa-UAS-bla, beta-lactamase reporter, 18 h; 530 nm emission.
Assay [11] addresses Retinoic acid receptor RXR-alpha (Homo sapiens) (UniProt P19793). The description is as above.
Assay [12] addresses Thyroid hormone receptor beta (Homo sapiens) (UniProt P10828). The experiment in a line: qHTS assay for small molecule agonists of thyroid hormone receptor beta signaling (AID 588545).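 Also: 0% = DMSO only and 100% = 10 nM T3.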 The essentials: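 Stimulation of a TR-driven beta-lactamase reporter was quantified in GripTite HEK 293 cells. Compound series ran for 18 hrs; curves were normalized to T3 and DMSO controls and fitted to yield EC50.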

Assay [13] in a line: qHTS assay for small molecule antagonists of retinoid X receptor alpha signaling (AID 588546; active = well fitted inhibition curve with a large enough effect in the signal ratio, with a control signal flat, not every such curve was filed as active; the % refers to the signal ratio;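 also: cells stimulated with 9-cis-retinoic acid as agonist; % is scaled to controls: 0 for no effect and ±100 for the full control effect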). Particulars: HEK293T RXRa-UAS-bla, beta-lactamase ratio, antagonist mode; measured here: W530 green channel, cytotoxicity proxy. In outline:
(§2)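 Beta-lactamase reporter inhibition, read as CCF4 fluorescence ratio (ex 405, em 460/530 nm) after 2 h at RT. HEK293T UAS-bla cells, 2500/well, were stimulated with 9-cis-RA at 500 or 100 nM final alongside test compound for 18 h at 37 C.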

The target of assay [14] is Retinoic acid receptor RXR-alpha (Homo sapiens) (UniProt P19793). Described as above. Particulars: HEK293T RXRa-UAS-bla, beta-lactamase ratio, antagonist mode. In outline: as §2
Assay [15] deals with Voltage-gated inwardly rectifying potassium channel KCNH2 (Homo sapiens) (UniProt Q12809). The experiment in a line: qHTS Assay for Small Molecule Inhibitors of the Human hERG Channel Activity (AID 588834; active = well fitted inhibition curve with a large enough effect;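 also: top concentration of the series differs between compounds; % is scaled to controls: 0 for no effect and ±100 for the full control effect; lower thallium flux fluorescence means stronger hERG block; nearly all actives have a fitted effect of over 50% in size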). In outline: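 Kinetic FDSS fluorescence; U2OS + hERG BacMam (~100 virus particles/cell); FluxOR Tl+ flux; ~10 min cpd; AC50 (Hill).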
Assay [16] is described as follows: qHTS assay for small molecule agonists of the antioxidant response element (ARE) signaling pathway (AID 651741; active = well fitted activation curve with a large enough effect in the signal ratio; the % refers to the signal ratio; also: % of control where 0% means no effect). In outline:
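CellSensor ARE-bla HepG2 cells (2,000/well) carrying ARE-driven beta-lactamase, exposed 16 h at 37 C. LiveBLAzer B/G FRET substrate added for 2 h at room temperature; fluorescence intensity read.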

The nature of assay [17]: qHTS assay for small molecule activators of the p53 signaling pathway (AID 651743; active = well fitted activation curve with a large enough effect in the signal ratio, not every such curve was filed as active; the % refers to the signal ratio; also: series mostly up to about 92 µM; % of control where 0% means no effect). Particulars: HCT-116 p53RE-bla, beta-lactamase FRET ratio, 16 h; stronger effect = higher value. In outline: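 p53RE-bla HCT-116 cells carrying a beta-lactamase reporter under p53 response elements were exposed to compounds for 16 hours at 37 C. Reporter activity read as fluorescence after 2 hours at room temperature with LiveBLAzer B/G FRET substrate.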

The nature of assay [18]: qHTS assay for small molecule activators of the nuclear factor-kappa B (NF-kB) signaling pathway (AID 651749; active = well fitted activation curve with a large enough effect in the signal ratio; the % refers to the signal ratio; also: series mostly up to about 77 µM; % of control where 0% means no effect). Particulars: NF-kB-bla ME-180 cells, beta-lactamase FRET ratio, 16 h; stronger effect = higher value. The essentials:
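NF-kB-bla ME-180 cells carrying a beta-lactamase reporter under an NF-kB response element, 2,000 cells/well, exposed to compound for 16 hr at 37C; FRET-based beta-lactamase fluorescence read-out of pathway activation.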

Assay [19] addresses Androgen receptor (Homo sapiens) (UniProt P10275). The experiment in a line: qHTS assay for small molecule antagonists of androgen receptor signaling (AID 588516; active = well fitted curve in the direction sought with a large enough effect in the signal ratio, with a control signal flat, not every such curve was filed as active; the % refers to the signal ratio; also: % is scaled to controls: 0 for no effect and ±100 for the full control effect). In outline: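 Antagonist mode: inhibition of R1881-stimulated (10 nM final) bla reporter in GeneBLAzer AR HEK 293 cells, 16 h at 37C, compounds titrated. IC50 and efficacy from Hill-equation fits of 405/460–530 nm FRET ratios.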

For assay [20], the target named is Thyroid hormone receptor beta (Homo sapiens) (UniProt P10828). Briefly: qHTS assay for small molecule antagonists of thyroid hormone receptor beta signaling (AID 588547; active = well fitted inhibition curve with a large enough effect in the signal ratio, with a control signal flat, not every such curve was filed as active; the % refers to the signal ratio). Particulars: TR-UAS-bla HEK293, beta-lactamase ratio, antagonist mode, 18 h. In outline:
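TR-UAS-bla GripTite HEK293 cells in 2% charcoal/dextran FBS medium; compounds 0.59 nM to 92 uM with T3 at 0.4nM final, 18 h at 37 C. Beta-lactamase read by CCF4 fluorescence (460/530 nm); Hill fits gave IC50 and efficacy.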

Where “and” joins values, the source holds several entries; their conditions need not be identical. Equal values may be shown once. Results filed as inconclusive are left out. Calls of active or inactive are those of the source. Unless noted, calls follow the shape of the full dose curve.

Sequence of Glucocorticoid receptor (Homo sapiens) (P04150 whole entry, looked up): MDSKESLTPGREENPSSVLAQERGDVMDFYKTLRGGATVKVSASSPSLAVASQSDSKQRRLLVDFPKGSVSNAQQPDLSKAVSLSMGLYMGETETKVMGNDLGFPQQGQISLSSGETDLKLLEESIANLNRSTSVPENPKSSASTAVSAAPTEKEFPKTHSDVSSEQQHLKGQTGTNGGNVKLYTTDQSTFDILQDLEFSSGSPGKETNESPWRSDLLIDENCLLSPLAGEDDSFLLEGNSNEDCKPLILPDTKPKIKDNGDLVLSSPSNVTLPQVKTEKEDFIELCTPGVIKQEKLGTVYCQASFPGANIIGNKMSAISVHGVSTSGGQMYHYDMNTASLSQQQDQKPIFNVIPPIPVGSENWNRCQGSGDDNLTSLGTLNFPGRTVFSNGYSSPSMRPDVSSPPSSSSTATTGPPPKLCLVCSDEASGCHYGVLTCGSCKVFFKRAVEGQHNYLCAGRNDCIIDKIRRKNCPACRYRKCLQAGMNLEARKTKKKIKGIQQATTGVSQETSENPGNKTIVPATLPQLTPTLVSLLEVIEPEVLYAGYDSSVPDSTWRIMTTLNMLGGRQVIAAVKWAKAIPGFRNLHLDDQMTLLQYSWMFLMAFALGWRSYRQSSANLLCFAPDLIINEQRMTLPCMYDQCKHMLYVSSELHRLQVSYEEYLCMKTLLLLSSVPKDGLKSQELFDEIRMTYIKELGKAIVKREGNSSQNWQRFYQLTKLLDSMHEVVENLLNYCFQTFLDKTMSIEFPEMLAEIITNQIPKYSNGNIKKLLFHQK
Sequence of Retinoic acid receptor RXR-alpha (Homo sapiens) (P19793 whole entry, looked up): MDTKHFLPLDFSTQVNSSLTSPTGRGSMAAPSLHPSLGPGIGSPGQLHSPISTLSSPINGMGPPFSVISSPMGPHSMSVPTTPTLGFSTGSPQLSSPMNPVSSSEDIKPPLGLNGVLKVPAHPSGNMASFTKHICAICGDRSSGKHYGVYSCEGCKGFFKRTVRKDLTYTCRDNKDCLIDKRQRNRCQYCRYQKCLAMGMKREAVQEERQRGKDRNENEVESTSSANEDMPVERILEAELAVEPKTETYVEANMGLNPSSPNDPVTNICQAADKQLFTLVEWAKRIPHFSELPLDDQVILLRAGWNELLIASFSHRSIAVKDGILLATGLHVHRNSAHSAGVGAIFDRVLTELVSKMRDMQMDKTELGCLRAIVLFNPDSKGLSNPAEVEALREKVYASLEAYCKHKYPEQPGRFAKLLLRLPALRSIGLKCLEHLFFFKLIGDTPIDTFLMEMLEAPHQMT
Sequence of Thyroid hormone receptor beta (Homo sapiens) (P10828 whole entry, looked up): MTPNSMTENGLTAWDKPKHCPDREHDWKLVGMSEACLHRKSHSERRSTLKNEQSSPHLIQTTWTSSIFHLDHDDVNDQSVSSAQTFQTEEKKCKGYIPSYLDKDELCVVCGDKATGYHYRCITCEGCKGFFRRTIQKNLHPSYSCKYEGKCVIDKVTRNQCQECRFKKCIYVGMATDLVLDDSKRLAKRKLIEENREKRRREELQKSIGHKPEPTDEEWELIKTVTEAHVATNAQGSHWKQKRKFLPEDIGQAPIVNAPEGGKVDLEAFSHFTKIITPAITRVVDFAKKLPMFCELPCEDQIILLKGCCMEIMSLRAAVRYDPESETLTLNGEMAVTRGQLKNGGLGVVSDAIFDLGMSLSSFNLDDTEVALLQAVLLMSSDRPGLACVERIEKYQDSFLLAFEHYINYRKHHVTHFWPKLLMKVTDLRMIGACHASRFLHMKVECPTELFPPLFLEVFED
Sequence of Vitamin D3 receptor (Homo sapiens) (P11473 whole entry, looked up): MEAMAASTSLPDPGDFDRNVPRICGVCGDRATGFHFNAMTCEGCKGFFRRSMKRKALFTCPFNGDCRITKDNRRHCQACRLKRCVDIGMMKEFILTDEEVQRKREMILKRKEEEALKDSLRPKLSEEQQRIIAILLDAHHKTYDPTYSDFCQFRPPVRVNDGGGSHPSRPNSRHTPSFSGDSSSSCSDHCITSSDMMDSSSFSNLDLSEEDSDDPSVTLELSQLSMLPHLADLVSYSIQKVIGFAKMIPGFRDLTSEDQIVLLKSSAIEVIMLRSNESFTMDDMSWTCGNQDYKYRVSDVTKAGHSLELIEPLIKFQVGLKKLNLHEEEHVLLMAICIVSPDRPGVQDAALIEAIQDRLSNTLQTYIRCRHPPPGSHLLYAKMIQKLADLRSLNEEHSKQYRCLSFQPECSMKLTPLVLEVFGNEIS
Sequence of Androgen receptor (Homo sapiens) (P10275 whole entry, looked up): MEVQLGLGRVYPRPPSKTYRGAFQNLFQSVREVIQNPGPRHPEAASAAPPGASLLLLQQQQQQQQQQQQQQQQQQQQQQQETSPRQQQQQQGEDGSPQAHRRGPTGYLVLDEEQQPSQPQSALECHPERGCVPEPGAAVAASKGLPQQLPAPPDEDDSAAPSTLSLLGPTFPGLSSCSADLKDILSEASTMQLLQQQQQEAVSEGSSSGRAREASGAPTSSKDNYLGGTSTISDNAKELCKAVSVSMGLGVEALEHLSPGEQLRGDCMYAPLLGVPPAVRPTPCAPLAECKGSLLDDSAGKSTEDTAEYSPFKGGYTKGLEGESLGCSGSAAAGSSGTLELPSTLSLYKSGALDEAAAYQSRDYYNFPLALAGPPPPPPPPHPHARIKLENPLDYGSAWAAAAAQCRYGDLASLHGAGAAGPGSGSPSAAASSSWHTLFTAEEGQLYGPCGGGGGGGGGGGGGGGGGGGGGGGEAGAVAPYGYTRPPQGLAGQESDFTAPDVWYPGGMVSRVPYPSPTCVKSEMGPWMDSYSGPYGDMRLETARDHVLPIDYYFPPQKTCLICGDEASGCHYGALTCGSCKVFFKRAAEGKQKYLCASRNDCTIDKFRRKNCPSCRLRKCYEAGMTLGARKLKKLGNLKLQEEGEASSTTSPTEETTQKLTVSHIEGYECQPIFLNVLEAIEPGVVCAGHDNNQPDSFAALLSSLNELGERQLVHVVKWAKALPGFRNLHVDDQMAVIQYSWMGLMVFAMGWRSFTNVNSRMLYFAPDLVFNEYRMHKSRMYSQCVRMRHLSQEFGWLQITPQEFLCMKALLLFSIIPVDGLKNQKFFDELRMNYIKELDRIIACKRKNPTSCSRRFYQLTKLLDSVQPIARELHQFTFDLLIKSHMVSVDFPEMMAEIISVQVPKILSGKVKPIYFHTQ
Sequence of Voltage-gated inwardly rectifying potassium channel KCNH2 (Homo sapiens) (Q12809 whole entry, looked up): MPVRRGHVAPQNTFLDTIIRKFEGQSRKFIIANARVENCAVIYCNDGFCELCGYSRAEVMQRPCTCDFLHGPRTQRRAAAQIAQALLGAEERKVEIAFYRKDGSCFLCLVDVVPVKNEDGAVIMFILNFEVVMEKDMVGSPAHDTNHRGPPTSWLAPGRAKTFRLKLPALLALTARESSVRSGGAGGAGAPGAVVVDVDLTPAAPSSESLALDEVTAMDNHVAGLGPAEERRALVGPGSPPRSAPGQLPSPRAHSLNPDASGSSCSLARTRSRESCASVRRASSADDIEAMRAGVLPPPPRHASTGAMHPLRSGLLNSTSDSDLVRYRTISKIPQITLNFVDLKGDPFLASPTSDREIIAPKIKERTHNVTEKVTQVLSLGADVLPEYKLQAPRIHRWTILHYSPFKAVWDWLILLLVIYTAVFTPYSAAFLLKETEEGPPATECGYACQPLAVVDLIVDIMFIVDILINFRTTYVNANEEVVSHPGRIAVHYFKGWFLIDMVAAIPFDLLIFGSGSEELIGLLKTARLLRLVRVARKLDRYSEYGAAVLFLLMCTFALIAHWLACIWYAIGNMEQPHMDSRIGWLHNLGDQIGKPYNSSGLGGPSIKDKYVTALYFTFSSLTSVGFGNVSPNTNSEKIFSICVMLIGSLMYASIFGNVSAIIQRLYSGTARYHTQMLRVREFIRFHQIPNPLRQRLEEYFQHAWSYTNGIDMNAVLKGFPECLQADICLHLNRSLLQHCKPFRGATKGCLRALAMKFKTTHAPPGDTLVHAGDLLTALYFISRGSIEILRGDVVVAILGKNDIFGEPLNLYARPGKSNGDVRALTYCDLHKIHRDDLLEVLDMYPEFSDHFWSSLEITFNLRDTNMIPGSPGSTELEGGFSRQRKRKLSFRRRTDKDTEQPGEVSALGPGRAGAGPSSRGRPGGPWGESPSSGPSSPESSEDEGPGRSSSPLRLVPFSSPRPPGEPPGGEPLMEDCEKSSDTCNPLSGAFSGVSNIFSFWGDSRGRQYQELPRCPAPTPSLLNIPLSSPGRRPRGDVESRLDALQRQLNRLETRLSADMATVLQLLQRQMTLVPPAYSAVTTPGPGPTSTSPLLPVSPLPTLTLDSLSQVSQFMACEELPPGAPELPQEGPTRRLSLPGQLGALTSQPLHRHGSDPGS
Sequence of Bile acid receptor (Homo sapiens) (Q96RI1 whole entry, looked up): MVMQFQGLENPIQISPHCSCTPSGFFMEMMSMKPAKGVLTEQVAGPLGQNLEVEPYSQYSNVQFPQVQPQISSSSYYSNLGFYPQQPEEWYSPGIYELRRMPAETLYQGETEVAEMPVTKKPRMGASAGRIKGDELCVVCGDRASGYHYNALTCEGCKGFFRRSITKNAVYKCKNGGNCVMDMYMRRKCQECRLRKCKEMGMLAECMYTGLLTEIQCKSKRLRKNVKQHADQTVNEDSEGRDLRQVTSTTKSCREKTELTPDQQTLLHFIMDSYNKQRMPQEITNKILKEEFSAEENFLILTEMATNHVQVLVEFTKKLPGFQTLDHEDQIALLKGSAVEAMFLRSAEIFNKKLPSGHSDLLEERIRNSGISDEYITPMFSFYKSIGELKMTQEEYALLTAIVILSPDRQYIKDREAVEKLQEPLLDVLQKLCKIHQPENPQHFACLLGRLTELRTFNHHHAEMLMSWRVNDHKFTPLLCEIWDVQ

With `C1COC1`, the compound was classed as inactive in assay [1], in [3], in assay [6], in [7], in [8] and in assay [9]. The call in assay [11] and in [12] was inactive. The activation is 0.529% (inactive) in assay [2], 0.23% (inactive) in [17] and -0.645% (inactive) in assay [18]. For the same compound, the max response is -21% in assay [4], -1.49% in assay [10], -8.83% in assay [13] and 0.231% (inactive) in assay [14]. The Potency entry in assay [5], in assay [15] and in assay [16] was “inactive” throughout.

Take `ClCCl`: the outcome in [19], in assay [6], in assay [8], in assay [11] and in assay [12] was inactive. Also, the figures for the activation in [2] and in assay [17] were -3.26% (inactive) and -4.34% (inactive), respectively. Moreover, the max response in assay [4] was 23.4%; in [10] it was -5.75%; in assay [13], 3.57%. Moreover, the Potency entry in [5], in assay [15] and in [16] was “inactive” each time. The activity change % (negative = inhibition) in assay [20] was 0.0464% (inactive).

In the case of `CC(C=O)Cc1ccc(C(C)(C)C)cc1` (stereo unspecified), the outcome in assay [19], in assay [1], in assay [3], in [6], in assay [7] and in assay [9] was inactive. The compound was classed as inactive in assay [11] and in [12]. Besides, the activation was -5.34% (inactive) in assay [2]; 3.13% (inactive) and -1.47% (inactive) in assay [17]. Further, the max response was 41.6% in assay [4]; -4.78% and -12.5% in assay [10]; 2.84% and -3.45% in [13]; -0.768% (inactive) and 2.1% (inactive) in assay [14]. Besides, the Potency entry in assay [5] and in assay [16] was “inactive” in each case. Further, the activity change % (negative = inhibition) in assay [20] was 4.73% (inactive) and 0.44% (inactive).

Regarding `O=[N+]([O-])c1cc(C(F)(F)F)ccc1Cl`, the compound was called inactive in [19], in assay [3], in assay [6], in [7] and in assay [11]. Further, the activation was -0.113% (inactive) in [2] and -0.0124% (inactive) in [17]. The results for the max response in [10], in assay [13] and in assay [14] were -4.02%, -1.67% and -6.84% (inactive), respectively. Moreover, the activity change % (negative = inhibition) in assay [20] was -5.36% (inactive). Also, the Potency entry in assay [15] and in [16] was “inactive” throughout.

`CCN(Cc1ccccc1)c1ccccc1`: the call in assay [19], in assay [6], in assay [7] and in [11] was inactive. The max response in [10] is -15.3%; in assay [13], -8.88%; in assay [14], -8.29% (inactive). Besides, the activation in assay [17] is 1.3% (inactive).

On to `CC/C=C1/OC(=O)c2ccccc21`, for which the compound was called inactive in [19], in assay [3], in assay [6], in assay [8], in assay [11] and in assay [12]. Besides, the figures for the activation in [2], in assay [17] and in [18] were -3.66% (inactive), -1.64% (inactive) and -0.0092% (inactive), respectively. The max response in [4] is 6.22%; in [10] it was 0.089%; in [13], -8.24%; in assay [14], 8.95% (inactive). Moreover, the Potency entry in assay [5], in assay [15] and in assay [16] was “inactive” throughout. For the same compound, the activity change % (negative = inhibition) in assay [20] was 10.4% (inactive).

`COC(=O)CCC(=O)OC`: the outcome in [1], in assay [3], in assay [6], in assay [7], in [8] and in assay [9] was inactive. For the same compound, the compound was called inactive in [11] and in assay [12]. In addition, the values for the activation in assay [2], in assay [17] and in assay [18] were -3.79% (inactive), -2.9% (inactive) and 0.407% (inactive), respectively. Also, the max response in assay [4] is -38.8%; in assay [10], -2.46%; in assay [13], 1.7%; in assay [14] it was 6.03% (inactive). For the same compound, the Potency entry in [5], in [15] and in assay [16] was “inactive” each time. Further, in [20], the activity change % (negative = inhibition) was 1.67% (inactive).
